Measured values from PubChem BioAssay (NCATS).
Unmarked numbers belong to inactive results. Results filed as inconclusive are left out. Activity calls are given as the source filed them. Unless noted, the call rests on the fitted dose curve; in most records, active means well fitted curve in the direction sought with a large enough effect; inconclusive means small, poorly fitted or top-dose-only effect, or another doubt; inactive means no such curve, though single readings can be large; an effect the other way counts as inactive or inconclusive.

Assays:
[1] = molecular target: Lysosomal acid glucosylceramidase (Homo sapiens) (UniProt P04062); assay: Glucocerebrosidase-p2 (AID 348; in the data active means potency below about 10 µM; further: potency means the concentration at half of the fitted maximal effect); conditions: purified GBA, blue fluorogenic substrate, 40 min
How it was run: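 Compounds titrated from 0.6 nM upwards against 0.2 nM enzyme in pH 5.9 citric acid/KH2PO4, taurocholate, tween-20; blue fluorogenic substrate 80 uM, 40 min room temperature, stopped and read Ex 365/Em 440 for AC50.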

[2] = Stat Signaling Pathway (AID 446; active means well fitted curve in either direction with a large enough effect, not every such curve was filed as active;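 further: ME-180 cervical cancer cells given 40 pM IL-6 alongside compound; SIE-controlled beta-lactamase reporter measured as 460/530 nm FRET emission ratio; on the % scale 0 is the no-effect control and ±100 the full control effect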); conditions: ME-180 SIE beta-lactamase reporter, IL-6 stimulated, 5 h; at 7.69 µM (top of the series) unless noted
How it was run: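 Reporter line: ME-180 cervical carcinoma, SIE-beta-lactamase. Treatment: compound with 40 pM IL-6, 5 hrs, 37 C, in low-serum OPTI-MEM with 10 mM HEPES pH 7.3. Detection: 460/530 nm fluorescence.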

[3] = molecular target: Glucocorticoid receptor (Homo sapiens) (UniProt P04150); assay: GR-GFP Redistribution (AID 450;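 active means compounds whose dose series gives a full or clear partial fitted curve of increased nuclear translocation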; further: potency means the concentration at half of the fitted maximal effect); conditions: U2OS GR-GFP nuclear translocation, laser cytometry, 2 h
[4] = molecular target: Glucocorticoid receptor (Homo sapiens) (UniProt P04150); assay: GR-EFC Redistribution (AID 451; calls by dose curve; further: potency means the concentration at half of the fitted maximal effect); conditions: CHO-K1 GR-EFC translocation, beta-gal luminescence, 2 h
How it was run: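 CHO-K1 cells stably expressing nuclear-localized β-gal enzyme acceptor and GR fused C-terminally to the enzyme donor fragment; ligand-driven nuclear translocation restores β-gal by complementation. Compounds titrated up to 46 uM final, 2 h at 37 °C; luminescence read.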

[5] = molecular target: Mitogen-activated protein kinase 10 (Mus musculus) (UniProt Q61831); assay: JNK3 AlphaScreen Assay (AID 530; active means well fitted curve in either direction with a large enough effect, not every such curve was filed as active;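 further: kinase came from lysate of stimulated human HepG2 cells; signal reports phosphorylation of biotinylated GST-cJun 1-79 at Ser73 with 10 µM ATP; on the % scale 0 is the no-effect control and ±100 the full control effect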); conditions: JNK3 lysate, c-Jun phosphorylation; series mostly up to 57.1 µM
How it was run: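 JNK3 came from HepG2 lysates pre-activated with IL-1beta and TNF-alpha and phosphorylated biotinylated GST-cJun (1-79) at 10 uM ATP, pH 7.6, room temperature. Compounds were titrated. AlphaScreen signal used anti-phospho-cJun (Ser73) antibody.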

[6] = molecular target: 3',5'-cyclic-AMP phosphodiesterase 4B (Homo sapiens) (UniProt Q07343); assay: qHTS Assay for Inhibitors of PDE-IV (AID 607; active means well fitted activation curve with a large enough effect in the main read-out, with a control signal flat, not every such curve was filed as active; further: % of control where 0% means no effect); conditions: HEK293 ACTOne CNG channel cells, membrane potential fluorescence; series mostly up to 22.9 µM
How it was run: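 Cell-based read-out of cAMP via a modified cyclic nucleotide-gated channel and membrane potential dye (535/590 nm) in HEK293 cells expressing PDE4 endogenously. Compounds tested up to 22.9 uM final; 100 uM RO 20-1724 reference.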

[7] = molecular target: Cytochrome P450 3A4 (Homo sapiens) (UniProt P08684); assay: qHTS Assay for Activators of Cytochrome P450 3A4 (AID 885); conditions: recombinant CYP3A4, Luciferin-PPXE luminescence, 60 min; series mostly up to 57.1 µM; further: nearly all actives have a fitted effect of over 65% in size
How it was run: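 Signal was normalized against complete inhibition by 57 uM ketoconazole. The reaction used 20nM CYP3A4 with 25uM Luciferin-PPXE, 10-min compound preincubation and a 60-min NADPH-supported step at RT.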

[8] = molecular target: Dual specificity protein kinase CLK4 (Homo sapiens) (UniProt Q9HAZ1); assay: qHTS Assay for Inhibitors of CDC-like Kinase 4 (Kinase-Glo Assay) (AID 1770); conditions: recombinant Clk4, Kinase-Glo ATP depletion luminescence; series mostly up to 66.7 µM; further: nearly all actives have a fitted effect of over 65% in size; further: potency means the concentration at half of the fitted maximal effect
How it was run: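 Inhibition was judged from remaining ATP, measured by Ultra-Glo luciferase bioluminescence after Clk4 (25 nM) had acted on RS peptide at 1 uM ATP for 4.5 hours, room temperature.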

[9] = molecular target: Dual specificity protein kinase CLK4 (Homo sapiens) (UniProt Q9HAZ1); assay: qHTS Assay for Inhibitors of CDC-like Kinase 4 (ADP-Glo Assay) (AID 1771); conditions: recombinant CLK4, ADP-Glo luminescence; series mostly up to 80 µM; further: nearly all actives have a fitted effect of over 70% in size; further: potency means the concentration at half of the fitted maximal effect
How it was run: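 Clk4 (25 nM) was incubated 1 hr at room temperature with 100 uM RS repeat peptide and 1 uM ATP in buffer with 2 mM MgCl2, 0.5 mM EGTA, 2.5 mM DTT. ADP formed was quantified by ADP-Glo luminescence.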

[10] = molecular target: Dual specificity protein kinase CLK4 (Homo sapiens) (UniProt Q9HAZ1); assay: qHTS Assay for Inhibitors of CDC-like Kinase 4 (ADP-FP Assay) (AID 1795); conditions: Transcreener ADP fluorescence polarization; series mostly up to 50 µM; further: nearly all actives have a fitted effect of over 60% in size; further: potency means the concentration at half of the fitted maximal effect
How it was run: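 Inhibition of ADP formation by 6.25 nM Clk4 is measured using 1 uM ATP and 100 uM RS repeat peptide over one hour. Produced ADP displaces a fluorescent tracer from antibody, lowering polarization.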

[11] = molecular target: Ubiquitin carboxyl-terminal hydrolase 1 (Homo sapiens) (UniProt O94782); assay: Inhibitors of USP1/UAF1: Pilot qHTS (AID 504865); conditions: purified USP1/UAF1, Ub-rhodamine cleavage fluorescence; series mostly up to 54.9 µM; further: nearly all actives have a fitted effect of over 35% in size; further: potency means the concentration at half of the fitted maximal effect
How it was run: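 Kinetic fluorescence assay: 1nM USP1/UAF1, 15 min compound preincubation, then 150nM Ub-Rho; 480/540 nm.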

[12] = Primary qHTS for small molecule stabilizers of the endoplasmic reticulum resident proteome: Secreted ER Calcium Modulated Protein (SERCaMP) assay (AID 1508630); conditions: SH-SY5Y GLuc-SERCaMP (Gaussia luciferase released on ER calcium loss) secretion, thapsigargin, luminescence; series mostly up to 38.4 µM; further: on the % scale 0 is the no-effect control and ±100 the full control effect
How it was run: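 GLuc-SERCaMP-expressing SH-SY5Y cells, pretreated 16 h with compound, are challenged with thapsigargin to empty ER calcium stores; after 4 h, coelenterazine is added directly to the medium and luminescence is imaged.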

[13] = AP1 Signaling Pathway (AID 357; active means well fitted curve in either direction with a large enough effect, not every such curve was filed as active; further: on the % scale 0 is the no-effect control and ±100 the full control effect); conditions: ME-180 AP-1-bla reporter, EGF-induced, beta-lactamase ratio, 5 h; at 7.69 µM (top of the series) unless noted
How it was run: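 In this screen, ME-180 cells in Opti-MEM with 0.5% dialyzed FBS received EC50 EGF and compound titrations for 5 h. AP-1 reporter beta-lactamase was detected via CCF4 ratio, giving AC50 for positive and negative modulators.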

[14] = molecular target: Cytochrome P450 1A2 (Homo sapiens) (UniProt P05177); assay: p450-cyp1a2 (AID 410; calls by dose curve; further: potency means the concentration at half of the fitted maximal effect); conditions: recombinant CYP1A2, luciferin-ME demethylation, luminescence; series mostly up to 57 µM
How it was run: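 Human CYP1A2 (20nM) demethylated Luciferin-ME at its Km (100uM) in 100mM KPO4. After 10 min compound preincubation, NADPH regeneration ran the reaction 60 min at room temperature. Luciferin was read by luminescence, normalized to 57 uM furafylline.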

[15] = NFAT Signaling Pathway (AID 444; active means well fitted curve in either direction with a large enough effect, not every such curve was filed as active); conditions: Jurkat NFAT-bla M1, carbachol, beta-lactamase ratio, 5 h; at 7.69 µM (top of the series) unless noted
How it was run: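 Jurkat cells carrying an NFAT-driven β-lactamase reporter and co-transfected muscarinic M1 receptor were treated with compound plus carbachol (1 uM final, an EC50 level) for 5 h at 37 °C. CCF4 loading followed for 1 h at RT; 460/530 nm ratio gave %activity.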

[16] = molecular target: Cytochrome P450 3A4 (Homo sapiens) (UniProt P08684); assay: qHTS Assay for Inhibitors and Substrates of Cytochrome P450 3A4 (AID 884); conditions: recombinant CYP3A4, Luciferin-PPXE luminescence; series mostly up to 57.1 µM; further: potency means the concentration at half of the fitted maximal effect; nearly all actives have a fitted effect of over 50% in size
How it was run: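 20 nM human CYP3A4 with 25 uM Luciferin-PPXE (at KM) in 200 mM KPO4, preincubated 10 min with compound; NADPH regeneration started a 60 min RT reaction. Luciferin detected by luminescence, normalized to 57 uM ketoconazole as full inhibition.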

[17] = molecular target: Cytochrome P450 2C19 (Homo sapiens) (UniProt P33261); assay: qHTS Assay for Inhibitors and Substrates of Cytochrome P450 2C19 (AID 899); conditions: recombinant CYP2C19, luciferin-H EGE luminescence; series mostly up to 57.1 µM; further: potency means the concentration at half of the fitted maximal effect; nearly all actives have a fitted effect of over 60% in size
How it was run: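 Human CYP2C19 (5nM) with Luciferin-H EGE at 10uM (its KM) in 50mM KPO4 was preincubated with compound for 10 min at 37C. NADPH regeneration started a 60 min 37C reaction. Luciferin was read by luminescence, normalized to 57uM ketoconazole.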

[18] = qHTS Assay for Identification of Small Molecule Agonists for Hypoxia Response Element Signaling Pathway (AID 914; active means well fitted activation curve with a large enough effect in the signal ratio, with a control signal flat, not every such curve was filed as active; the % refers to the signal ratio; further: potency means the concentration at half of the fitted maximal effect; on activation: % of control where 0% means no effect); conditions: ME-180 (cervical carcinoma) HRE-bla reporter, beta-lactamase ratio, CoCl2, 17 h; activation: active compounds read high
How it was run: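 Reporter activity (beta-lactamase, CCF4 460nm/530nm ratio) in HRE-bla ME-180 cells is recorded after 17 h compound exposure with EC50 CoCl2 at 37 degrees Celsius. AC50 values come from titration data.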

[19] = molecular target: Cytochrome P450 2C9 (Homo sapiens) (UniProt P11712); assay: qHTS Assay for Inhibitors and Substrates of Cytochrome P450 2C9 (AID 883); conditions: recombinant CYP2C9, luciferin-H luminescence, 60 min; series mostly up to 57.1 µM; further: potency means the concentration at half of the fitted maximal effect; nearly all actives have a fitted effect of over 60% in size
How it was run: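 Human CYP2C9 (10nM) hydroxylated Luciferin-H (100uM, at its KM) to luciferin in 25mM KPO4. Compound was preincubated 10 min at 37C, then NADPH regeneration started a 60 min reaction at 37C. Luminescence was read after detection reagent, normalized to 57uM sulphaphenazole.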

Cytochrome P450 1A2 (Homo sapiens), sequence (P05177 whole entry, looked up): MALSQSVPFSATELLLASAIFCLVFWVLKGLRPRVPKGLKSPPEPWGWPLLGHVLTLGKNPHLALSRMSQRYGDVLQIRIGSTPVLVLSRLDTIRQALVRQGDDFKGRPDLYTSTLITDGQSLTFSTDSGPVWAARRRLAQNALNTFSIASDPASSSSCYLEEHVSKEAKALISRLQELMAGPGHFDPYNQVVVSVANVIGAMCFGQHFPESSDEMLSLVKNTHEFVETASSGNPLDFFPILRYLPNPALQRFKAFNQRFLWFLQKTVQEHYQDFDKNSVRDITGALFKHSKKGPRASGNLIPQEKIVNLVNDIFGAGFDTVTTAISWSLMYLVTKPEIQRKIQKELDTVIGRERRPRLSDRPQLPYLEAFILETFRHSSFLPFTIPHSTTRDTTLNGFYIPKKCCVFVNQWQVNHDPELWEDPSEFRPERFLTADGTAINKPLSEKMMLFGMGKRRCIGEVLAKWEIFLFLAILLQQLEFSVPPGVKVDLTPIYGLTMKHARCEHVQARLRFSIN
3',5'-cyclic-AMP phosphodiesterase 4B (Homo sapiens), sequence (Q07343 whole entry, looked up): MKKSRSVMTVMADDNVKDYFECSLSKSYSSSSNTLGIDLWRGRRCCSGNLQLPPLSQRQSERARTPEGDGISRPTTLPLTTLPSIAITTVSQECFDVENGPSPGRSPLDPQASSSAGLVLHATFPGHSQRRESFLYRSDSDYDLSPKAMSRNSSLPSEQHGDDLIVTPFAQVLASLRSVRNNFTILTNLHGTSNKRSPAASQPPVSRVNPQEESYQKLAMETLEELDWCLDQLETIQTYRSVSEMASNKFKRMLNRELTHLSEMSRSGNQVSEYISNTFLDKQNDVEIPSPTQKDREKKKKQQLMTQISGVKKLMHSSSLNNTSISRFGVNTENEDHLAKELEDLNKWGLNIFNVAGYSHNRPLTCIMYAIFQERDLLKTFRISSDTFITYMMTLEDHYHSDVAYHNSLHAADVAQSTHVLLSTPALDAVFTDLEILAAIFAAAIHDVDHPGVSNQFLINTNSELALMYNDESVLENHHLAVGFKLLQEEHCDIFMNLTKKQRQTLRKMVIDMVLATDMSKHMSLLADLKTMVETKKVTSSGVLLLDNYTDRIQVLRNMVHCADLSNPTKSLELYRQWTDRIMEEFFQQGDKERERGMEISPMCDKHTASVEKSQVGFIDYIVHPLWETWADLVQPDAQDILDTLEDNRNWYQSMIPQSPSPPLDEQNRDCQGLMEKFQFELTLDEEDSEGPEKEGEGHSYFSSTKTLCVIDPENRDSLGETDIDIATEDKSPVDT
Glucocorticoid receptor (Homo sapiens), sequence (P04150 whole entry, looked up, the tested form may be a part): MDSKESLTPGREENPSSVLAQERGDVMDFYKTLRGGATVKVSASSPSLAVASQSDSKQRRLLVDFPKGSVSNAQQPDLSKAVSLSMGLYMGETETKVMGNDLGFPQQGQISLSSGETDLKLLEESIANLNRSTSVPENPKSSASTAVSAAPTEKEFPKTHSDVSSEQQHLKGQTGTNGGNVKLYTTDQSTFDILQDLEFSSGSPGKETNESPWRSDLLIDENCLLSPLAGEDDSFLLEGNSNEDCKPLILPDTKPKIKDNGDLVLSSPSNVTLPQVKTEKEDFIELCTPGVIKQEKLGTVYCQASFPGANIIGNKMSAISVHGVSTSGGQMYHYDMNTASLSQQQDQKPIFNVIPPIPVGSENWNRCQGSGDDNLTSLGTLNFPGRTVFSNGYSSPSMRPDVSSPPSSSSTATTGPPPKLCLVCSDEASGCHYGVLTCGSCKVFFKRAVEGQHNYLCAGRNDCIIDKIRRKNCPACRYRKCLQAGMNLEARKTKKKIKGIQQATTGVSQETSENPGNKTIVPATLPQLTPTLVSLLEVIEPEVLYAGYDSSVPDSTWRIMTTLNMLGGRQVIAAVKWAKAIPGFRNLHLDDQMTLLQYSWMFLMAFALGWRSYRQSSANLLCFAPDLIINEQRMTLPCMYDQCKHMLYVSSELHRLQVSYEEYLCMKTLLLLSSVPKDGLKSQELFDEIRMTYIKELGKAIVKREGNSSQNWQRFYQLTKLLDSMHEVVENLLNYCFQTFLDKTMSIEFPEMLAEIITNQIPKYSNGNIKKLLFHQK
Dual specificity protein kinase CLK4 (Homo sapiens), sequence (Q9HAZ1 whole entry, looked up): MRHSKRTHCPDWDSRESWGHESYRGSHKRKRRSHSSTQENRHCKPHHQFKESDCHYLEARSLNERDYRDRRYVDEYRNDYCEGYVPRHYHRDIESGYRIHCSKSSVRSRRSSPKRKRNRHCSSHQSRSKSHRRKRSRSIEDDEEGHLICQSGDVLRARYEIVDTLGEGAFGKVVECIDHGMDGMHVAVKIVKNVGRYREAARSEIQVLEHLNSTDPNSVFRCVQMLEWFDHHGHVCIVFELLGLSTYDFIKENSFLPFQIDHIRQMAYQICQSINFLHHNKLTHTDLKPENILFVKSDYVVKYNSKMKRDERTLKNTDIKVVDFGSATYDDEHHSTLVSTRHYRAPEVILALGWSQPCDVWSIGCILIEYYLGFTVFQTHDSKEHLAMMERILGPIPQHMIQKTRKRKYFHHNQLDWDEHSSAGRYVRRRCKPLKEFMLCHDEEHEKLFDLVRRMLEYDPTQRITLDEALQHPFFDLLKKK
Cytochrome P450 2C19 (Homo sapiens), sequence (P33261 whole entry, looked up): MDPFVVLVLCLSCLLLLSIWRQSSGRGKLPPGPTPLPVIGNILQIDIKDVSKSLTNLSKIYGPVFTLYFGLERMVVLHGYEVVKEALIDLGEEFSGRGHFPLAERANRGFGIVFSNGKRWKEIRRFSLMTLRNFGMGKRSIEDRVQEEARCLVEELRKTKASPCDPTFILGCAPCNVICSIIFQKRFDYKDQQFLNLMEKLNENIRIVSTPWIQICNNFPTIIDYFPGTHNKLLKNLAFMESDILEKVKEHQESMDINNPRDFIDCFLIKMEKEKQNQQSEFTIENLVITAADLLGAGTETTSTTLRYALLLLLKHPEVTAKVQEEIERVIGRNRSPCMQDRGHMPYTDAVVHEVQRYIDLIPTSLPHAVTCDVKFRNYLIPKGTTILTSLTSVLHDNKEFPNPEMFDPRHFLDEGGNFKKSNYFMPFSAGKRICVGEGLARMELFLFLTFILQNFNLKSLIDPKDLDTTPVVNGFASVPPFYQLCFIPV
Ubiquitin carboxyl-terminal hydrolase 1 (Homo sapiens), sequence (O94782 whole entry, looked up): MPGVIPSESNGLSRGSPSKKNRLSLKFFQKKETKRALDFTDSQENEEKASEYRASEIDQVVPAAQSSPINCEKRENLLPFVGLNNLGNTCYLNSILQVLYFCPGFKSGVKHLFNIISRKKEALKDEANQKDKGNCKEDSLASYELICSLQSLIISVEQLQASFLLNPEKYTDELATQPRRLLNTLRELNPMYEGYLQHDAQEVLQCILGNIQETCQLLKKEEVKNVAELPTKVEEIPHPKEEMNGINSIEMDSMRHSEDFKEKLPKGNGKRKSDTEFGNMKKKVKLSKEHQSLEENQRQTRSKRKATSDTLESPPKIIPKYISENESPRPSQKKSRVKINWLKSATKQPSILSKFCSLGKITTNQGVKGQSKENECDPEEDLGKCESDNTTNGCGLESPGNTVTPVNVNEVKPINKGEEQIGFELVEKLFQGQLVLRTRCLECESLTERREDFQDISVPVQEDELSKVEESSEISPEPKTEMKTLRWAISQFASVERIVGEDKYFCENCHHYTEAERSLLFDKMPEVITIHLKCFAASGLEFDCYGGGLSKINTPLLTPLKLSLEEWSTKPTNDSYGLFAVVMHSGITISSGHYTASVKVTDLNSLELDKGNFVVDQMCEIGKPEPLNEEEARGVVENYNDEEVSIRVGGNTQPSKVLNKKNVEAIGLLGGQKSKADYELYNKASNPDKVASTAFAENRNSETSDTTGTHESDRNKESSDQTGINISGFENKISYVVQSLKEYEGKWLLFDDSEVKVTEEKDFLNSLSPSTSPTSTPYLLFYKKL
Lysosomal acid glucosylceramidase (Homo sapiens), sequence (P04062 whole entry, looked up): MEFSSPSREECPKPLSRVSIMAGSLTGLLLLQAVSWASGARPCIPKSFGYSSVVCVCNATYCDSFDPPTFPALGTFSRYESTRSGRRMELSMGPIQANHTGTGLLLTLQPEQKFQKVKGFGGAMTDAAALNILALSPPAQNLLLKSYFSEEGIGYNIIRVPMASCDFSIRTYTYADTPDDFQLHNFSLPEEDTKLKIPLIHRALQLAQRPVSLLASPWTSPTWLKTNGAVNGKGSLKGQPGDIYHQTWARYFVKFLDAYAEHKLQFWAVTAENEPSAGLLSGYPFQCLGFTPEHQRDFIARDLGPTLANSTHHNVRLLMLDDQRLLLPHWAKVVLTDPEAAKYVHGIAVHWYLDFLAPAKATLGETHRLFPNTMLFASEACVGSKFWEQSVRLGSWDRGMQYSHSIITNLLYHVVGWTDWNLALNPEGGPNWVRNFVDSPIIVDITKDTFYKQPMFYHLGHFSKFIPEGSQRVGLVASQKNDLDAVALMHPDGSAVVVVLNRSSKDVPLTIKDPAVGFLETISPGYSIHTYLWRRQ
Cytochrome P450 3A4 (Homo sapiens), sequence (P08684 whole entry, looked up): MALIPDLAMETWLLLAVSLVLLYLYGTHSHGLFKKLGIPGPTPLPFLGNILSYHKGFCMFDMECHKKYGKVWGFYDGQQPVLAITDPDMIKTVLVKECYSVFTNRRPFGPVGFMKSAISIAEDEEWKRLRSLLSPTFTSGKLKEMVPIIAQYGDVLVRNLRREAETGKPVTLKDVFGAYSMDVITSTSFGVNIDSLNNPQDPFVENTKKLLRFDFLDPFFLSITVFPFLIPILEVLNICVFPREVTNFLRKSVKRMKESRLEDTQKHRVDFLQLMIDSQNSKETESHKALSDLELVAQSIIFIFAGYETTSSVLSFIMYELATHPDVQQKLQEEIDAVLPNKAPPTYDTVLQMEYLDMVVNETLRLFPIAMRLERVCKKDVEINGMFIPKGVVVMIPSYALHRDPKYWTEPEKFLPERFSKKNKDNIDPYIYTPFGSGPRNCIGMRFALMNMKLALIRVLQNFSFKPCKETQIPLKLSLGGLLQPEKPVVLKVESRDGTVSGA

Row | Compound | Potency [1] | activity, negative = inhibition [2] | Potency [3] | Potency [4] | Potency [5] | Potency [6] | Potency [7] | Potency [8] | Potency [9] | Potency [10] | Potency [11] | outcome [12] | activity change, negative = inhibition [13] | Potency [14] | activity change, negative = inhibition [15] | Potency [16] | Potency [17] | Potency [18] | activation [18] | Potency [19]
1 | COc1cccc(Nc2ncc3nc(-c4cc(F)cc(F)c4)c(=O)n(C[C@H]4CCCO4)c3n2)c1 | > 11.4 µM | -10.3% | > 9.22 µM | > 46 µM | inactive | inactive | inactive | inactive | inactive | inactive | inactive | inactive | – | – | – | – | – | – | – | –
2 | Cc1cnc(CNc2ncncc2-c2ccc3c(c2)OCO3)cn1 | > 11.4 µM | 4.5% | > 46 µM | > 46 µM | inactive | inactive | inactive | 14.1 µM (active) | 15.8 µM (active) | – | inactive | inactive | -10.4% | 2 µM (active) | -2.24% | 1.58 µM (active) | – | – | – | –
3 | COc1ccccc1CNc1ccnc(-c2ccccc2Cl)n1 | – | -0.645% | > 46 µM | – | inactive | inactive | inactive | inactive | inactive | inactive | – | inactive | -21.9% | 5.01 µM (active) | -0.207% | – | 1.58 µM (active) | – | – | –
4 | CCNc1ncc2nc(-c3cccs3)c(=O)n(CCc3ccccc3)c2n1 | – | 98% [activator] (active) | > 9.22 µM | > 46 µM | inactive | – | – | inactive | inactive | inactive | inactive | inactive | – | 10 µM (active) | – | – | – | 1 µM (active) | – | –
5 | Cc1cccc(CNc2ccnc(-c3ccccc3C(F)(F)F)n2)c1 | – | 5.48% | > 46 µM | > 46 µM | inactive | – | – | inactive | inactive | inactive | 3.98 µM (active) | inactive | -10.1% | 6.31 µM (active) | – | – | – | – | -2.48% | –
6 | COc1ccc(CNc2nc(-c3cccc(NS(C)(=O)=O)c3)nc3ccccc23)c(OC)c1 | – | – | > 46 µM | > 46 µM | inactive | – | inactive | inactive | inactive | inactive | inactive | inactive | – | 15.8 µM (active) | – | 2.51 µM (active) | – | – | – | 0.158 µM (active)
7 | Cc1nc2cncnc2n(Cc2ccc(F)cc2)c1=O | > 11.4 µM | -9.93% | > 9.22 µM | > 46 µM | inactive | inactive | inactive | inactive | inactive | – | inactive | inactive | -6.19% | 10 µM (active) | 9.35% | – | – | – | – | –
8 | COc1cccc(-c2cc(NCc3cccnc3)ncn2)c1 | > 11.4 µM | -7.08% | > 46 µM | > 46 µM | inactive | inactive | inactive | 14.1 µM (active) | 14.1 µM (active) | – | inactive | inactive | 12.8% | 0.631 µM (active) | 0.0139% | 3.98 µM (active) | – | – | – | –
9 | Cc1cnc(CNc2ccnc(-c3cccc(C#N)c3)n2)cn1 | > 11.4 µM | 6.8% | > 46 µM | > 46 µM | inactive | inactive | inactive | 22.4 µM (active) | 15.8 µM (active) | – | inactive | inactive | -12.1% | 1.26 µM (active) | 16.3% | – | – | – | – | –
10 | COc1ccc2[nH]cc(CCNc3cc(-c4ccc(C(=O)N(C)C)cc4)ncn3)c2c1 | > 11.4 µM | -10.6% | > 46 µM | > 46 µM | inactive | inactive | inactive | 10 µM (active) | 10 µM (active) | – | inactive | inactive | -10.4% | 20 µM (active) | 0.0562% | 6.31 µM (active) | – | – | – | –
11 | COc1ccccc1-c1cc(NCc2cccs2)ncn1 | > 11.4 µM | -5.58% | > 46 µM | > 46 µM | inactive | inactive | inactive | 14.1 µM (active) | 14.1 µM (active) | – | inactive | inactive | 0.573% | 1.58 µM (active) | 9.61% | – | – | – | – | –
12 | CN(Cc1ccco1)c1ncncc1-c1ccccc1C(F)(F)F | – | -2.15% | > 46 µM | > 46 µM | inactive | inactive | inactive | inactive | inactive | inactive | inactive | inactive | 13.8% | 12.6 µM (active) | – | 1.26 µM (active) | 3.98 µM (active) | – | – | –
13 | COc1cccc(-c2ccc3ncnc(N4CCOCC4)c3c2)c1 | – | 8.65% | > 46 µM | > 46 µM | inactive | – | inactive | 1.41 µM (active) | 1.58 µM (active) | 1.12 µM (active) | inactive | inactive | – | 1 µM (active) | – | – | 3.98 µM (active) | – | – | –
